From PubChem BioAssay (Tox21)
Values joined by “and” are separate entries in the source; they are usually repeats but may differ in a detail not shown here. Equal values may be shown once. Results filed as inconclusive are left out. Entries that show only a call come without a potency. The source holds several records for some structures; these can differ, active in one and inactive in another. Active and inactive are the calls of the source. Unless noted, the call rests on the fitted dose curve.

experiment: qHTS assay to identify small molecule agonists of the hypoxia (HIF-1) signaling pathway (AID 1224846; active means well fitted activation curve with a large enough effect in the signal ratio in the repeat runs, not every such curve was filed as active; the % refers to the signal ratio); details: HRE-bla ME-180 cells, beta-lactamase ratio, 17 h; series mostly up to 76.8 µM; activation: at the top concentration
How it was run: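 Compounds from the Tox21 10K library, dissolved in DMSO, are tested for induction of a hypoxia response element–controlled beta-lactamase reporter in ME-180 cells. Exposure lasts 17 hrs at 37C after a 5 hr settling period, followed by CCF4-AM FRET substrate.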

Row | SMILES | outcome | activation
1 | CC(C)(N=C=O)c1cccc(C(C)(C)N=C=O)c1 | inactive | 
2 | CCCCC/C=C\C/C=C\CCCCCCCC(=O)OC | inactive | 
3 | CCCCCCCCCCCCN | inactive | 
4 | Oc1ccc(OCc2ccccc2)cc1 | inactive | 
5 | CCC(=O)O | inactive | 
6 | O=[N+]([O-])C(CO)(CO)CO | inactive | 
7 | Nc1c(S(=O)(=O)O)cc(Br)c2c1C(=O)c1ccccc1C2=O | inactive | 
8 | Cc1cc(O)cc(C)c1Cl | inactive | 
9 | Oc1c(Cl)cc(Cl)c(Cl)c1Cl |  | 6.54% (inactive)
10 | Cc1cc(Cc2ccc(N)c(C)c2)ccc1N | inactive | 
11 | CC(C)n1c(/C=C/[C@@H](O)C[C@@H](O)CC(=O)O)c(-c2ccc(F)cc2)c2ccccc21 | inactive | 
12 | CCCCCCCCCC(=O)O | inactive | 
13 | CN(C)c1ccc(C(=N)c2ccc(N(C)C)cc2)cc1 | inactive | 
14 | CC(=O)CCc1ccccc1 | inactive | 
15 | O=Nc1ccc(O)cc1 | inactive | 
16 | COC(=O)c1ccccc1O | inactive | 
17 | CCOC(=O)/C=C\C(=O)OCC | inactive | 
18 | C/C=C(C)/C=C/C=C(C)C |  | -2.35% (inactive)
19 | Oc1ccc2ccccc2c1 | inactive | 
20 | COC(=O)c1ccc(C(=O)OC)cc1 |  | 0% (inactive)
21 | Clc1cc(Cl)c(Cl)cc1Cl | inactive | 
22 | CC1(C)O[C@@H]2C[C@H]3[C@@H]4C[C@H](F)C5=CC(=O)CC[C@]5(C)[C@H]4[C@@H](O)C[C@]3(C)[C@]2(C(=O)CO)O1 | inactive | 
23 | O=C(c1ccc(O)cc1)c1ccc(O)cc1O | inactive | 
24 | CCCCC(CC)COC(=O)CCCCCCCC(=O)OCC(CC)CCCC (stereo not drawn) |  | 0.176% (inactive)
25 | CC1(C)CC(N=C=O)CC(C)(CN=C=O)C1 (stereo not drawn) | inactive | 
26 | CC(C)(C)C1CCC(O)CC1 (stereo not drawn) | inactive | 
27 | CCCCC(CC)COC(C)=O (stereo not drawn) | inactive | 
28 | CC1COc2ccccc2N1C(=O)C(Cl)Cl (stereo not drawn) | inactive | 
29 | S=c1nc[nH]c2nc[nH]c12 | inactive | 

experiment: qHTS assay to identify small molecule agonists of H2AX - cell viability counter screen (AID 1224847); details: CHO-K1 viability, CellTiter-Glo luminescence, 3 h; series mostly up to 154 µM; activity change, negative = cytotoxicity: at the top concentration; further: nearly all actives have a fitted effect of over 30% in size; further: potency means the concentration at half of the fitted maximal effect; on activity change, negative = cytotoxicity: top concentration of the series differs between compounds
How it was run: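 Read-out: CellTiter-Glo luminescence, 30 min RT. Cells: wild-type CHO-K1, 1000/well, 10% FBS, plated overnight at 37C. Treatment: 15 concentrations, 3 hr, 37C, 0.76% DMSO.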

Row | SMILES | Potency | activity change, negative = cytotoxicity
30 | Cc1cc(NS(=O)(=O)c2ccc(N)cc2)no1 | inactive | 
31 | CCCCC/C=C\C/C=C\CCCCCCCC(=O)OC |  | 1.19% (inactive)
32 | CCC(=O)O | inactive | 
33 | CC1CC(OC(=O)c2ccccc2O)CC(C)(C)C1 (stereo not drawn) | inactive | 
34 | O=[N+]([O-])C(CO)(CO)CO | inactive | 
35 | CC(C)NCC(O)COc1cccc2ccccc12 (stereo not drawn) | inactive | 
36 | Nc1c(S(=O)(=O)O)cc(Br)c2c1C(=O)c1ccccc1C2=O | inactive | 
37 | Cc1cc(O)cc(C)c1Cl | inactive | 
38 | Oc1c(Cl)cc(Cl)c(Cl)c1Cl | 111 µM (active) | 
39 | CC(C)n1c(/C=C/[C@@H](O)C[C@@H](O)CC(=O)O)c(-c2ccc(F)cc2)c2ccccc21 | inactive | 
40 | CCCCCCCCCC(=O)O | inactive | 
41 | CC(=O)CCc1ccccc1 | inactive | 
42 | O=Nc1ccc(O)cc1 |  | -5.88% (inactive)
43 | CC1=C(CC(=O)O)c2cc(F)ccc2/C1=C\c1ccc(S(C)=O)cc1 (stereo not drawn) | inactive | 
44 | CCOC(=O)/C=C\C(=O)OCC | inactive | 
45 | C/C=C(C)/C=C/C=C(C)C | inactive | 
46 | Oc1ccc2ccccc2c1 | inactive | 
47 | COC(=O)c1ccc(C(=O)OC)cc1 | inactive | 
48 | CC1(C)O[C@@H]2C[C@H]3[C@@H]4C[C@H](F)C5=CC(=O)CC[C@]5(C)[C@H]4[C@@H](O)C[C@]3(C)[C@]2(C(=O)CO)O1 | inactive | 
49 | CCCCC(CC)COC(=O)CCCCCCCC(=O)OCC(CC)CCCC (stereo not drawn) |  | 1.76% (inactive)
50 | CC(C)(C)C1CCC(O)CC1 (stereo not drawn) | inactive | 
51 | CCCCC(CC)COC(C)=O (stereo not drawn) | inactive | 
52 | S=c1nc[nH]c2nc[nH]c12 |  | -9.91% (inactive)

experiment: qHTS assay to identify small molecule agonists of the estrogen related receptor (ERR) signaling pathway from Tox21 library (AID 1224849); details: ERR reporter cell line, ONE-Glo luciferase, 18 h; at 92.4 µM (top of the series); further: nearly all actives have a fitted effect of over 15% in size
How it was run: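 Cells carrying the ERR reporter were plated and allowed to settle for 6 h, exposed to library compounds for 18 h at 37 C, then lysed with ONE-Glo and luminescence measured.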

Row | SMILES | activity change, positive = activation
53 | CC(C)(N=C=O)c1cccc(C(C)(C)N=C=O)c1 | -40.3% (inactive) and 2.13% (inactive)
54 | CCCCCCCCCC(=O)O | -1.8% (inactive) and -5.57% (inactive)
55 | CC(=O)CCc1ccccc1 | 1.01% (inactive) and -0.812% (inactive)
56 | COC(=O)c1ccccc1O | 19.3% (active) and 7.16% (inactive)
57 | CCCCC(CC)COC(=O)CCCCCCCC(=O)OCC(CC)CCCC (stereo not drawn) | -81.2% (inactive) and -2.38% (inactive)
58 | CCCCC(CC)COC(C)=O (stereo not drawn) | 8.75% (inactive) and 0.0839% (inactive)

experiment: qHTS RealTime-Glo MT Cell Viability Assay in HepG2 cells - 24 hour (AID 1224867; active means well fitted cell-killing curve with a large enough effect in the repeat runs; further: nearly all actives have a fitted effect of over 50% in size); details: RealTime-Glo luminescence; series mostly up to 76.8 µM; activity change, negative = cytotoxicity: at the top concentration
How it was run: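 Tox21 10K library screened in qHTS format on HepG2 cells carrying RealTime-Glo reagents. Compounds were added after a 5 h preincubation, and the luminescent signal from continuous culture was measured repeatedly during 40 h treatment.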

Row | SMILES | Potency
59 | Cc1cc(NS(=O)(=O)c2ccc(N)cc2)no1 | inactive
60 | O=C1N=C(O)CN1/N=C/c1ccc(-c2ccc([N+](=O)[O-])cc2)o1 | inactive
61 | Nc1cc(-c2ccncc2)c[nH]c1=O | inactive
62 | CC(C)(N=C=O)c1cccc(C(C)(C)N=C=O)c1 | inactive
63 | CCCCC/C=C\C/C=C\CCCCCCCC(=O)OC | inactive
64 | Oc1ccc(OCc2ccccc2)cc1 | inactive
65 | CC1CC(OC(=O)c2ccccc2O)CC(C)(C)C1 (stereo not drawn) | inactive
66 | CC1Cc2ccccc2N1NC(=O)c1ccc(Cl)c(S(N)(=O)=O)c1 (stereo not drawn) | inactive
67 | O=[N+]([O-])C(CO)(CO)CO | inactive
68 | CC(C)NCC(O)COc1cccc2ccccc12 (stereo not drawn) | inactive
69 | Nc1c(S(=O)(=O)O)cc(Br)c2c1C(=O)c1ccccc1C2=O | inactive
70 | Cc1cc(O)cc(C)c1Cl | inactive
71 | Oc1c(Cl)cc(Cl)c(Cl)c1Cl | inactive
72 | Cc1cc(Cc2ccc(N)c(C)c2)ccc1N | inactive
73 | O=Nc1ccc(O)cc1 | inactive
74 | CC1=C(CC(=O)O)c2cc(F)ccc2/C1=C\c1ccc(S(C)=O)cc1 (stereo not drawn) | inactive
75 | COC(=O)c1ccccc1O | inactive
76 | Oc1ccc2ccccc2c1 | inactive
77 | O=C(c1ccc(O)cc1)c1ccc(O)cc1O | inactive
78 | CCCCC(CC)COC(=O)CCCCCCCC(=O)OCC(CC)CCCC (stereo not drawn) | inactive
79 | COC(=O)Nc1nc2ccc(Sc3ccccc3)cc2[nH]1 | inactive
80 | CC1(C)CC(N=C=O)CC(C)(CN=C=O)C1 (stereo not drawn) | inactive
81 | NCCc1ccc(O)c(O)c1 | inactive
82 | CCCCC(CC)COC(C)=O (stereo not drawn) | inactive
83 | S=c1nc[nH]c2nc[nH]c12 | inactive
